± gives the standard deviation of the averaged measurements.
Tests used:
Drosophila melanogaster [1] = test: olfactory response index (dipstick assay) (fraction of flies (RI; 1 aversion, 0.5 indifferent, 0 attraction)); higher = stronger aversion to the odorant; details: odorant concentration: 1% v/v, male
Drosophila melanogaster [2] = test: as above; details: odorant concentration: 1% v/v, female
[3] = genotype (tubulin-GAL4 x UAS-RNAi line; control = progenitor): A5
[4] = genotype (tubulin-GAL4 x UAS-RNAi line; control = progenitor): control
[5] = genotype (tubulin-GAL4 x UAS-RNAi line; control = progenitor): obp 18a
[6] = genotype (tubulin-GAL4 x UAS-RNAi line; control = progenitor): obp 22a
[7] = genotype (tubulin-GAL4 x UAS-RNAi line; control = progenitor): obp 28a
[8] = genotype (tubulin-GAL4 x UAS-RNAi line; control = progenitor): obp 56a
[9] = genotype (tubulin-GAL4 x UAS-RNAi line; control = progenitor): obp 56c
[10] = genotype (tubulin-GAL4 x UAS-RNAi line; control = progenitor): obp 56f
[11] = genotype (tubulin-GAL4 x UAS-RNAi line; control = progenitor): obp 57a
[12] = genotype (tubulin-GAL4 x UAS-RNAi line; control = progenitor): obp 57b
[13] = genotype (tubulin-GAL4 x UAS-RNAi line; control = progenitor): obp 58c
[14] = genotype (tubulin-GAL4 x UAS-RNAi line; control = progenitor): obp 59a
[15] = genotype (tubulin-GAL4 x UAS-RNAi line; control = progenitor): obp 83a
[16] = genotype (tubulin-GAL4 x UAS-RNAi line; control = progenitor): obp 83c
[17] = genotype (tubulin-GAL4 x UAS-RNAi line; control = progenitor): obp 93a
[18] = genotype (tubulin-GAL4 x UAS-RNAi line; control = progenitor): obp 99b
[19] = genotype (tubulin-GAL4 x UAS-RNAi line; control = progenitor): obp 56h
[20] = genotype (tubulin-GAL4 x UAS-RNAi line; control = progenitor): obp 58b

| Compound | olfactory response index (Drosophila melanogaster [1]; [3]) | olfactory response index (Drosophila melanogaster [1]; [4]) | olfactory response index (Drosophila melanogaster [1]; [5]) | olfactory response index (Drosophila melanogaster [1]; [6]) | olfactory response index (Drosophila melanogaster [1]; [7]) | olfactory response index (Drosophila melanogaster [1]; [8]) | olfactory response index (Drosophila melanogaster [1]; [9]) | olfactory response index (Drosophila melanogaster [1]; [10]) | olfactory response index (Drosophila melanogaster [1]; [11]) | olfactory response index (Drosophila melanogaster [1]; [12]) | olfactory response index (Drosophila melanogaster [1]; [13]) | olfactory response index (Drosophila melanogaster [1]; [14]) | olfactory response index (Drosophila melanogaster [1]; [15]) | olfactory response index (Drosophila melanogaster [1]; [16]) | olfactory response index (Drosophila melanogaster [1]; [17]) | olfactory response index (Drosophila melanogaster [1]; [18]) | olfactory response index (Drosophila melanogaster [1]; [19]) | olfactory response index (Drosophila melanogaster [2]; [3]) | olfactory response index (Drosophila melanogaster [2]; [4]) | olfactory response index (Drosophila melanogaster [2]; [5]) | olfactory response index (Drosophila melanogaster [2]; [6]) | olfactory response index (Drosophila melanogaster [2]; [7]) | olfactory response index (Drosophila melanogaster [2]; [8]) | olfactory response index (Drosophila melanogaster [2]; [9]) | olfactory response index (Drosophila melanogaster [2]; [10]) | olfactory response index (Drosophila melanogaster [2]; [11]) | olfactory response index (Drosophila melanogaster [2]; [12]) | olfactory response index (Drosophila melanogaster [2]; [20]) | olfactory response index (Drosophila melanogaster [2]; [13]) | olfactory response index (Drosophila melanogaster [2]; [14]) | olfactory response index (Drosophila melanogaster [2]; [15]) | olfactory response index (Drosophila melanogaster [2]; [16]) | olfactory response index (Drosophila melanogaster [2]; [17]) | olfactory response index (Drosophila melanogaster [2]; [18]) | olfactory response index (Drosophila melanogaster [2]; [19]) |
| --- | --- | --- | --- | --- | --- | --- | --- | --- | --- | --- | --- | --- | --- | --- | --- | --- | --- | --- | --- | --- | --- | --- | --- | --- | --- | --- | --- | --- | --- | --- | --- | --- | --- | --- | --- |
| CC(C)=CCCC(C)=CC=O (mixture of isomers) [citral] | 0.266 ± 0.06 | 0.226 ± 0.041 | 0.202 ± 0.06 | 0.17 ± 0.11 | 0.387 ± 0.092 | 0.0537 ± 0.02 | 0.186 ± 0.067 | 0.452 ± 0.042 | 0.215 ± 0.046 | 0.321 ± 0.11 | 0.166 ± 0.046 | 0.517 ± 0.0054 | 0.101 ± 0.099 | 0.292 ± 0.16 | 0.285 ± 0.083 | 0.0832 ± 0.075 | 0.226 ± 0.13 | 0.595 ± 0.02 | 0.674 ± 0.046 | 0.292 ± 0.12 | 0.474 ± 0.18 | 0.552 ± 0.055 | 0.195 ± 0.075 | 0.606 ± 0.034 | 0.639 ± 0.027 | 0.636 ± 0.17 | 0.642 ± 0.097 | 0.687 ± 0.15 | 0.409 ± 0.19 | 0.68 ± 0.086 | 0.479 ± 0.091 | 0.262 ± 0.091 | 0.536 ± 0.16 | 0.317 ± 0.01 | 0.66 ± 0.13 |
| OCCc1ccccc1 [2-phenylethanol] | 0.116 ± 0.078 | 0.0893 ± 0.051 | 0.0701 ± 0.021 | 0.0651 ± 0.059 | 0.163 ± 0.03 | 0.0222 ± 0.021 | 0.0551 ± 0.048 | 0.0672 ± 0.04 | 0.0379 ± 0.021 | 0.138 ± 0.096 | 0.125 ± 0.076 | 0.155 ± 0.067 | 0.132 ± 0.06 | 0.127 ± 0.051 | 0.135 ± 0.043 | 0.0352 ± 0.025 | 0.106 ± 0.049 | 0.396 ± 0.15 | 0.5 ± 0.2 | 0.117 ± 0.066 | 0.403 ± 0.12 | 0.526 ± 0.051 | 0.299 ± 0.11 | 0.367 ± 0.17 | 0.414 ± 0.076 | 0.128 ± 0.068 | 0.379 ± 0.17 | 0.381 ± 0.17 | 0.166 ± 0.08 | 0.258 ± 0.074 | 0.414 ± 0.058 | 0.437 ± 0.14 | 0.422 ± 0.2 | 0.0815 ± 0.14 | 0.258 ± 0.2 |
| C=C(C)[C@@H]1CC=C(C)C(=O)C1 [(R)-carvone] | 0.627 ± 0.12 | 0.163 ± 0.067 | 0.206 ± 0.16 | 0.34 ± 0.1 | 0.499 ± 0.09 | 0.396 ± 0.16 | 0.158 ± 0.14 | 0.201 ± 0.076 | 0.207 ± 0.1 | 0.378 ± 0.18 | 0.24 ± 0.096 | 0.541 ± 0.14 | 0.422 ± 0.069 | 0.146 ± 0.12 | 0.472 ± 0.21 | 0.233 ± 0.12 | 0.306 ± 0.22 | 0.747 ± 0.074 | 0.712 ± 0.019 | 0.484 ± 0.18 | 0.5 ± 0.16 | 0.662 ± 0.12 | 0.532 ± 0.2 | 0.712 ± 0.2 | 0.616 ± 0.13 | 0.582 ± 0.15 | 0.685 ± 0.13 | 0.622 ± 0.14 | 0.684 ± 0.077 | 0.711 ± 0.059 | 0.535 ± 0.06 | 0.655 ± 0.11 | 0.708 ± 0.16 | 0.676 ± 0.022 | 0.615 ± 0.14 |
| CC(=O)c1ccccc1 [acetophenone] | 0.629 ± 0.048 | 0.394 ± 0.035 | 0.26 ± 0.13 | 0.231 ± 0.17 | 0.419 ± 0.18 | 0.275 ± 0.14 | 0.265 ± 0.077 | 0.655 ± 0.15 | 0.332 ± 0.051 | 0.318 ± 0.13 | 0.578 ± 0.18 | 0.533 ± 0.14 | 0.745 ± 0.16 | 0.066 ± 0.075 | 0.242 ± 0.12 | 0.326 ± 0.023 | 0.657 ± 0.11 | 0.747 ± 0.024 | 0.69 ± 0.11 | 0.588 ± 0.13 | 0.67 ± 0.066 | 0.656 ± 0.078 | 0.503 ± 0.066 | 0.602 ± 0.057 | 0.801 ± 0.055 | 0.668 ± 0.1 | 0.629 ± 0.053 | 0.621 ± 0.061 | 0.562 ± 0.14 | 0.717 ± 0.05 | 0.45 ± 0.15 | 0.631 ± 0.082 | 0.69 ± 0.067 | 0.376 ± 0.15 | 0.489 ± 0.037 |
| CC(C)=CCC/C(C)=C/CO [geraniol] | 0.228 ± 0.033 | 0.136 ± 0.091 | 0.0872 ± 0.11 | 0.0901 ± 0.081 | 0.177 ± 0.1 | 0.188 ± 0.086 | 0.174 ± 0.038 | 0.175 ± 0.023 | 0.0811 ± 0.02 | 0.0917 ± 0.055 | 0.114 ± 0.049 | 0.441 ± 0.039 | 0.159 ± 0.025 | 0.183 ± 0.099 | 0.412 ± 0.13 | 0.141 ± 0.11 | 0.197 ± 0.18 | 0.71 ± 0.16 | 0.492 ± 0.12 | 0.371 ± 0.15 | 0.367 ± 0.018 | 0.605 ± 0.03 | 0.581 ± 0.099 | 0.295 ± 0.025 | 0.468 ± 0.18 | 0.406 ± 0.12 | 0.504 ± 0.032 | 0.591 ± 0.17 | 0.19 ± 0.12 | 0.565 ± 0.091 | 0.442 ± 0.07 | 0.414 ± 0.034 | 0.593 ± 0.061 | 0.35 ± 0.23 | 0.406 ± 0.18 |
| Cc1cnccn1 [2-methylpyrazine] | 0.457 ± 0.04 | 0.104 ± 0.039 | 0.178 ± 0.049 | 0.155 ± 0.17 | 0.085 ± 0.043 | 0.176 ± 0.094 | 0.293 ± 0.15 | 0.151 ± 0.066 | 0.238 ± 0.096 | 0.261 ± 0.04 | 0.116 ± 0.1 | 0.397 ± 0.041 | 0.305 ± 0.16 | 0.218 ± 0.18 | 0.111 ± 0.044 | 0.1 ± 0.087 | 0.233 ± 0.078 | 0.623 ± 0.14 | 0.415 ± 0.074 | 0.358 ± 0.17 | 0.394 ± 0.084 | 0.527 ± 0.068 | 0.318 ± 0.099 | 0.458 ± 0.14 | 0.674 ± 0.013 | 0.532 ± 0.066 | 0.543 ± 0.082 | 0.159 ± 0.054 | 0.304 ± 0.15 | 0.552 ± 0.3 | 0.478 ± 0.062 | 0.431 ± 0.12 | 0.506 ± 0.13 | 0.381 ± 0.059 | 0.393 ± 0.099 |
| COC(=O)c1ccccc1O [methyl salicylate] | 0.331 ± 0.2 | 0.13 ± 0.099 | 0.0711 ± 0.077 | 0.179 ± 0.09 | 0.249 ± 0.1 | 0.161 ± 0.056 | 0.181 ± 0.16 | 0.173 ± 0.11 | 0.038 ± 0.036 | 0.193 ± 0.15 | 0.159 ± 0.068 | 0.368 ± 0.047 | 0.225 ± 0.13 | 0.14 ± 0.032 | 0.294 ± 0.18 | 0.108 ± 0.042 | 0.147 ± 0.04 | 0.49 ± 0.19 | 0.558 ± 0.091 | 0.114 ± 0.14 | 0.486 ± 0.086 | 0.384 ± 0.081 | 0.523 ± 0.13 | 0.27 ± 0.14 | 0.295 ± 0.068 | 0.356 ± 0.1 | 0.384 ± 0.23 | 0.287 ± 0.066 | 0.381 ± 0.22 | 0.616 ± 0.093 | 0.454 ± 0.19 | 0.654 ± 0.066 | 0.491 ± 0.02 | 0.308 ± 0.16 | 0.63 ± 0.22 |

Reference: the supplement of paper PMC3150612
